Data published in PubChem BioAssay AID1159580 (chemical genetic matrix, 2015).
Values joined by “and” are separate entries in the source; they are usually repeats but may differ in a detail not shown here. Equal values may be shown once. Hit rate of the full screen: of about 5,500 compounds, about 2,000 (36%) were called active. Roughly 18% stayed inconclusive and do not appear here. No stated cut-off is given here; in the data, active means normalized growth mostly below about 0.91 (no sharp cut-off); inconclusive means no clear call, values can overlap the other calls; inactive means mostly above about 0.92. Some of the results follow.

Test: chemical genetic growth profiling, strain panel (AID 1159580);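 further: tested at 20 µM; growth read once vehicle control cultures reached saturation at 30 °C; 1 = growth at the plate median or of vehicle wells; lower values mean less growth of the strain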
Details: growth OD

Measured: normalized growth

O=c1c(O)c(-c2cc(O)c(O)c(O)c2)oc2cc(O)cc(O)c12
inactive: S. cerevisiae deletion strains, locus YAL040C, strain CLN3, hits give low values 1.07 | S. cerevisiae deletion strains, locus YBR021W, strain FUR4, hits give low values 1.01 | S. cerevisiae deletion strains, locus YBR229C, strain ROT2, hits give low values 1 | S. cerevisiae deletion strains, locus YCL029C, strain bik1, hits give low values 1.02 | S. cerevisiae deletion strains, locus YCL061C, strain MRC1 (second series), hits give low values 0.985 | S. cerevisiae deletion strains, locus YDL035C, strain GPR1, hits give low values 0.972 | S. cerevisiae deletion strains, locus YDL074C, strain BRE1, hits give low values 1.01 | S. cerevisiae deletion strains, locus YDL101C, strain DUN1, hits give low values 1.03 | S. cerevisiae deletion strains, locus YDL185W, strain tfp1, hits give low values 1.02 | S. cerevisiae deletion strains, locus YDL192W, strain arf1, hits give low values 1.02 | S. cerevisiae deletion strains, locus YDR101C, strain arx1, hits give low values 1 | S. cerevisiae deletion strains, locus YDR150W, strain NUM1, hits give low values 1.02 | S. cerevisiae deletion strains, locus YDR162C, strain NBP2, hits give low values 0.963 | S. cerevisiae deletion strains, locus YDR318W, strain mcm21, hits give low values 1.01 | S. cerevisiae deletion strains, locus YDR363W, strain ESC2, hits give low values 1.03 | S. cerevisiae deletion strains, locus YDR388W, hits give low values 1.02 | S. cerevisiae deletion strains, locus YDR502C, strain sam2, hits give low values 1 | S. cerevisiae deletion strains, locus YEL061C, strain CIN8, hits give low values 1 | S. cerevisiae deletion strains, locus YER002W, strain NOP16, hits give low values 1 | S. cerevisiae deletion strains, locus YER110C, hits give low values 1.03 | S. cerevisiae deletion strains, locus YER155C, strain BEM2, hits give low values 0.999 | S. cerevisiae deletion strains, locus YER167W, strain BCK2, hits give low values 0.997 | S. cerevisiae deletion strains, locus YGL078C, strain dbp3, hits give low values 1 | S. cerevisiae deletion strains, locus YGL086W, strain mad1, hits give low values 1 | S. cerevisiae deletion strains, locus YGL248W, strain PDE1, hits give low values 1.03 | S. cerevisiae deletion strains, locus YGR078C, strain PAC10, hits give low values 0.959 | S. cerevisiae deletion strains, locus YGR135W, strain pre9, hits give low values 0.998 | S. cerevisiae deletion strains, locus YGR252W, strain gcn5, hits give low values 1 | S. cerevisiae deletion strains, locus YHR030C, strain SLT2, hits give low values 1.01 | S. cerevisiae deletion strains, locus YHR079C, strain IRE1 (second series), hits give low values 1.01 | S. cerevisiae deletion strains, locus YHR094C, strain hxt1, hits give low values 1.03 | S. cerevisiae deletion strains, locus YHR129C, strain ARP1, hits give low values 1.02 | S. cerevisiae deletion strains, locus YHR200W, strain rpn10, hits give low values 1.02 | S. cerevisiae deletion strains, locus YIL066C, strain RNR3, hits give low values 0.976 | S. cerevisiae deletion strains, locus YIL073C, strain SPO22, hits give low values 1.03 | S. cerevisiae deletion strains, locus YIL125W, strain kgd1, hits give low values 1.02 | S. cerevisiae deletion strains, locus YIR030C, strain dcg1, hits give low values 1 | S. cerevisiae deletion strains, locus YJL095W, strain BCK1, hits give low values 1.05 | S. cerevisiae deletion strains, locus YJL134W, strain LCB3, hits give low values 1 | S. cerevisiae deletion strains, locus YJL168C, strain set2, hits give low values 1.01 | S. cerevisiae deletion strains, locus YJL187C, strain SWE1 (second series), hits give low values 1.05 | S. cerevisiae deletion strains, locus YJR043C, strain POL32, hits give low values 0.965 | S. cerevisiae deletion strains, locus YJR075W, strain HOC1, hits give low values 0.993 | S. cerevisiae deletion strains, locus YKL009W, strain mrt4, hits give low values 0.996 | S. cerevisiae deletion strains, locus YKL068W, hits give low values 1.01 | S. cerevisiae deletion strains, locus YKL085W, strain MDH1 (second series), hits give low values 1 | S. cerevisiae deletion strains, locus YKL085W, strain MDH1, hits give low values 1 | S. cerevisiae deletion strains, locus YKL190W, strain CNB1, hits give low values 1.01 | S. cerevisiae deletion strains, locus YKR001C, strain vps1, hits give low values 1.01 | S. cerevisiae deletion strains, locus YLR039C, strain RIC1, hits give low values 1 | S. cerevisiae deletion strains, locus YLR058C, strain SHM2, hits give low values 1.01 | S. cerevisiae deletion strains, locus YLR102C, strain apc9, hits give low values 1.02 | S. cerevisiae deletion strains, locus YLR262C, strain YPT6, hits give low values 0.997 | S. cerevisiae deletion strains, locus YLR268W, strain sec22, hits give low values 1.03 | S. cerevisiae deletion strains, locus YLR330W, strain CHS5, hits give low values 1.01 | S. cerevisiae deletion strains, locus YLR342W, strain FKS1 (second series), hits give low values 1.04 | S. cerevisiae deletion strains, locus YLR371W, strain rom2, hits give low values 1.01 | S. cerevisiae deletion strains, locus YLR418C, strain cdc73, hits give low values 0.981 | S. cerevisiae deletion strains, locus YML016C, strain PPZ1, hits give low values 1 | S. cerevisiae deletion strains, locus YML032C, strain rad52, hits give low values 1 | S. cerevisiae deletion strains, locus YML124C, strain tub3, hits give low values 1.01 | S. cerevisiae deletion strains, locus YMR078C, strain ctf18, hits give low values 1.01 | S. cerevisiae deletion strains, locus YMR223W, strain ubp8, hits give low values 1 | S. cerevisiae deletion strains, locus YMR263W, strain SAP30, hits give low values 1.05 | S. cerevisiae deletion strains, locus YMR307W, strain GAS1, hits give low values 0.969 and 0.876 | S. cerevisiae deletion strains, locus YNL067W, strain RPL9B, hits give low values 1.06 | S. cerevisiae deletion strains, locus YNL175C, strain NOP13, hits give low values 0.999 | S. cerevisiae deletion strains, locus YNL197C, strain WHI3, hits give low values 0.997 | S. cerevisiae deletion strains, locus YNL224C, strain SQS1, hits give low values 0.967 | S. cerevisiae deletion strains, locus YNL233W, strain BNI4, hits give low values 1.05 | S. cerevisiae deletion strains, locus YNL250W, strain rad50, hits give low values 1.02 | S. cerevisiae deletion strains, locus YNL271C, strain bni1, hits give low values 1.01 | S. cerevisiae deletion strains, locus YNL298W, strain CLA4, hits give low values 1.02 | S. cerevisiae deletion strains, locus YNL307C, strain MCK1, hits give low values 1.02 | S. cerevisiae deletion strains, locus YNR052C, strain pop2, hits give low values 1 | S. cerevisiae deletion strains, locus YOL006C, strain TOP1, hits give low values 1.08 | S. cerevisiae deletion strains, locus YOL012C, strain htz1 0.839 | S. cerevisiae deletion strains, locus YOL147C, strain pex11, hits give low values 1.02 | S. cerevisiae deletion strains, locus YOR061W, strain CKA2, hits give low values 0.99 | S. cerevisiae deletion strains, locus YOR069W, strain VPS5, hits give low values 1.01 | S. cerevisiae deletion strains, locus YOR083W, strain WHI5 (second series), hits give low values 0.957 | S. cerevisiae deletion strains, locus YOR136W, strain idh2, hits give low values 1.03 | S. cerevisiae deletion strains, locus YOR144C, strain elg1, hits give low values 1.01 | S. cerevisiae deletion strains, locus YOR184W, strain ser1, hits give low values 1 | S. cerevisiae deletion strains, locus YOR316C, strain cot1, hits give low values 1.02 | S. cerevisiae deletion strains, locus YPL055C, strain LGE1, hits give low values 1.01 | S. cerevisiae deletion strains, locus YPL241C, strain CIN2, hits give low values 0.995 | S. cerevisiae deletion strains, locus YPR119W, strain clb2, hits give low values 1.01 | S. cerevisiae deletion strains, locus YPR141C, strain kar3, hits give low values 1.01 | S. cerevisiae deletion strains, locus YPR163C, strain tif3, hits give low values 1.01 | S. cerevisiae deletion strains, locus YPR167C, strain met16, hits give low values 1.01 | S. cerevisiae deletion strains, strain wtn01, hits give low values 1.02 | S. cerevisiae strains, strain wild type, hits give low values 1.01
active: S. cerevisiae deletion strains, locus YGR229C, strain SMI1, hits give low values 0.416 | S. cerevisiae deletion strains, locus YNL322C, strain KRE1, hits give low values 0.898
